Source: PubChem BioAssay AID819 (Columbia University Molecular Screening Center, 2007)
The whole screen tested about 94,000 compounds, of which about 280 (0.3%) were called active.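 Rule for the calls: active = activation above 40%, about the mean plus 3 SD, also judged a hit on visual image review; inconclusive = activation above 40% but not a hit on visual review; inactive = activation not above 40% and no visual hit.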 For the sample, actives were picked, then their nearest neighbours and some compounds at random.

Experiment: enhancers of NFkB p65 translocation in HUVEC – imaging, IL-1B stimulus, high-content imaging, primary screen (AID 819);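 note: percent activation is computed from the nuclear over cytoplasmic p65 intensity ratio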
Conditions: HUVEC IL-1B NFkB p65 nuclear translocation imaging; at 2 µM; stronger effect = higher value

| SMILES | activation |
| --- | --- |
| N#Cc1ccc(Oc2cc(C(F)(F)F)nc(-c3ccccn3)n2)cc1 | 49.2% (active) |
| O=C(c1ccccn1)c1ncc(C(F)(F)F)cc1Cl | -0.58% (inactive) |
| CON(C)S(=O)(=O)c1ccc2c(c1)NC(=O)C1CCCN21 (stereo unspecified) | 6.63% (inactive) |
| Cc1ccccc1/[N+]([O-])=C/c1ccncc1 | 15.8% (inactive) |
| COc1ccc(NC(=O)CSc2nc(N)c(-c3ccccc3)c(=O)[nH]2)cc1 | 8.34% (inactive) |
| COCc1cc(C(C)=O)ccc1OC | 2.42% (inactive) |
| O=C(CCn1c(SCC(=O)c2ccccc2)nc2ccccc2c1=O)NCc1ccc(F)cc1 | 2.29% (inactive) |
| O=C(CCc1ccc(S(=O)(=O)NC2CCCCC2)cc1)NCc1ccccc1 | 1.98% (inactive) |
| CC12c3ccccc3C(c3ccccc31)C1C(=O)N(Cc3cccnc3)C(=O)C12 (stereo unspecified) | -8.61% (inactive) |
| COc1cc(NS(=O)(=O)c2ccc(N=Cc3c(C)[nH]n(-c4ccccc4)c3=O)cc2)nc(OC)n1 | -2.69% (inactive) |
| COc1ccc(OCC(=O)NNC(=O)c2ccc(-c3ccccc3)cc2)cc1 | 21.4% (inactive) |
| COc1ccccc1CSc1nc2ccccc2[nH]1 | 0.73% (inactive) |
| c1ccc(-n2ncc3c(N4CCCC4)ncnc32)cc1 | 12.2% (inactive) |
| CCOC(=O)C1(S(=O)(=O)c2ccccc2)CCN(Cc2ccccc2)CC1 | 2.52% (inactive) |
| CCCCNC(=O)CCn1c(=S)[nH]c2cc3c(cc2c1=O)OCO3 | -3.47% (inactive) |
| CCn1c(SCc2ccc(C)cc2)nnc1-c1nn(-c2ccccc2)ccc1=O | 0.15% (inactive) |
| CC(C(=O)Nc1ccc(F)c(F)c1F)N1CCCCCC1 (stereo unspecified) | 24.8% (inactive) |
| COc1ccc(C(=O)Cc2cnn(-c3ccccc3)c2)c(O)c1 | 52.4% (active) |
| Cc1ccc(NC(=S)N/N=C2/CCCc3c(C)cc(C)cc32)cc1 | 10.5% (inactive) |
| CCn1c(Cc2cccs2)nnc1SCC(=O)c1ccc(C)cc1 | 8.94% (inactive) |
| CCCC(O)(c1ccc(OC)cc1)C(CN(C)C)c1ccccc1 (stereo unspecified) | 8.96% (inactive) |
| Cc1ccc(OCC(=O)Nc2cccc3c2CCCC3)cc1C | 13.2% (inactive) |
| CCOC(=O)C1=C(C)NC(C)=C(C(=O)OCC)C1C1=COCCO1 | 42.7% (active) |
| CC(C)NC(=O)NC(=O)COC(=O)c1ccc(NC(=O)CC#N)cc1 | 5.58% (inactive) |

| SMILES | activation |
| --- | --- |
| c1ccc(-c2csc(N3CCc4ccccc4C3)n2)cc1 | -1.32% (inactive) |
| Cc1ccc2nc(-c3ccccc3)cc(C(=O)O)c2c1 | 1.92% (inactive) |
| CC(=O)c1ccc(Oc2cc(C)nc(-n3nc(C)cc3C)n2)cc1 | -11.2% (inactive) |
| CC(=O)c1ccc(OCCN2CCOCC2)cc1 | 29.4% (inactive) |
| COC(=O)CNC(=O)c1ccccc1[N+](=O)[O-] | 2.74% (inactive) |
| COc1ccc2c(c1OC)C(=O)OC2c1c(O)nc(SC)n(-c2ccccc2)c1=O (stereo unspecified) | 1.27% (inactive) |
| Cc1[nH][nH]c(=O)c1N=Nc1ccccc1 | 19.6% (inactive) |
| CCCOn1c(-n2nc(C)cc2C)nc2ccccc2c1=O | 121% (active) |
| CCCC(=O)NC(Nc1ccccc1OC)C(Cl)(Cl)Cl (stereo unspecified) | -10.4% (inactive) |
| COc1ccccc1NC(=O)c1ccc2nc(N3C(=O)CCC3=O)sc2c1 | 11.6% (inactive) |
| CN(C)c1ccc(NC(=S)N(CCc2ccccc2)C2CC(=O)N(c3c(Cl)cccc3Cl)C2=O)cc1 (stereo unspecified) | -17.7% (inactive) |
| CCOC(=O)/C(=C\c1ccc([N+](=O)[O-])cc1)C(=O)c1cc(C(C)=O)c(Nc2ccccc2)s1 | -4.36% (inactive) |
| CCOn1c(SC(C)C)nc2ccccc2c1=O | -7.95% (inactive) |
| CCOC1CS(=O)(=O)CC1OCC (stereo unspecified) | 12.8% (inactive) |
| COc1cccc(-c2cc(C(=O)N/N=C/c3ccc(OC)c(COC(C)=O)c3)c3ccccc3n2)c1 | 0.06% (inactive) |
| CCOc1ccc(-c2c(C)n([O-])c3c([n+]2=O)CCCC3)cc1 | 0.86% (inactive) |
| Cc1nc2c(-c3ccc(F)cc3)c(C)nn2c(C)c1CCC(=O)NCc1ccco1 | -8.14% (inactive) |
| CCOc1ccc(C(CCc2ccccc2)NC(=O)c2ccc(OC)c(OC)c2)cc1OCC (stereo unspecified) | -8.44% (inactive) |
| O=C(Cc1ccccc1)Nc1c(C(=O)N2CCCCCC2)cnn1-c1ccccc1 | -2.59% (inactive) |
| COc1ccc(NC(=O)CCNC(=O)Cn2ccc3ccccc3c2=O)c(OC)c1 | 49.9% (active) |
| COc1ccc(NC(=O)CCN2CCCC2)c(OC)c1 | -7.64% (inactive) |
| O=C(Cc1ncc(C(F)(F)F)cc1Cl)Nc1cccc(Br)c1 | 13.4% (inactive) |
| NC(=NC(=O)c1ccccc1)N1CCOCC1 | 3.72% (inactive) |
| O=C(NC1CCCCC1)c1cc([N+](=O)[O-])ccc1N1CCOCC1 | -1.25% (inactive) |

| SMILES | activation |
| --- | --- |
| COc1ccc(CCN2C(=O)C3CC=C(C)CC3C2=O)cc1OC (stereo unspecified) | 4.82% (inactive) |
| CCOC(=O)c1cnc(-c2ccccc2)nc1Oc1ccc(C)cc1 | -7.86% (inactive) |
| CCOc1ccccc1/C=c1\sc2nc(-c3ccco3)nn2c1=O | 53.9% (active) |
| CC1CCC2(CC1)NC(=O)N(CC(=O)c1cccn1C)C2=O (stereo unspecified) | -10.9% (inactive) |
| COC(=O)c1ccc(OCC(=O)NC(C)(C)C)cc1 | -5.58% (inactive) |
| Cc1c(Br)cc(C(=O)N2CCCCCC2)c(C)c1C | 11.9% (inactive) |
| COC(=O)c1c(NC(=O)c2cccs2)sc2c1CCCC2 | -38.1% (inactive) |
| Cc1cccc(N(C(=O)Cc2cccs2)C(C(=O)NC2CCCC2)c2ccsc2)c1 (stereo unspecified) | -6.52% (inactive) |
| O=C(/C=C/c1ccccc1)N/C(=C/c1ccccc1)C(=O)Nc1ccccc1O | -5.06% (inactive) |
| Cc1cc(C)n(-c2cc(Oc3ccccc3)ncn2)n1 | 43.8% (active) |
| Cc1[nH][nH]c(=O)c1C(c1ccc(-c2ccc(Cl)cc2)o1)c1c(C)[nH][nH]c1=O | 49.6% (active) |
| Cc1ccc(-c2cc(C(=O)Nc3nn[nH]n3)c3ccccc3n2)c(C)c1 | -7.54% (inactive) |
| Cc1cc(OC(=O)c2c(Cl)cccc2Cl)nc(C)n1 | 23% (inactive) |
| CC(=O)c1cnc(SCCN2C(=O)c3ccccc3C2=O)nc1C | -4.03% (inactive) |
| NS(=O)(=O)c1ccc(Nc2nc(-c3ccccc3)cs2)cc1 | -18.6% (inactive) |
| COc1ccc(C2CC(c3cccs3)=Nc3ccccc3S2)cc1OC (stereo unspecified) | 3.96% (inactive) |
| CCn1c(COc2ccc(OC)cc2)nnc1SCC(=O)Nc1cc(OC)ccc1OC | 4.96% (inactive) |
| CC1CCc2c(c3ccccc3[nH]c2=O)O1 (stereo unspecified) | -2.19% (inactive) |
| CC(C)(C)Cc1nnc(NC(=O)c2cc(-c3ccccc3)nc3ccccc23)s1 | 41.2% (active) |
| O=C(OCc1cn(-c2ccc(Cl)c(Cl)c2)nn1)c1ccccc1Cl | 12.2% (inactive) |
| O=C(/C=C/Nc1ccccc1OC(F)(F)F)C(F)(F)F | 10.9% (inactive) |
| O=C(CN1C(=O)NC2(CCCC2)C1=O)Nc1ccc(F)c(F)c1F | 40.4% (active) |
| O=C1c2ccccc2C(=O)c2c1cccc2N1CCN(CCO)CC1 | 11.4% (inactive) |
| O=C(CSCc1ccc([N+](=O)[O-])cc1)Nc1cccc(C(=O)Nc2ccccc2C(=O)O)c1 | 7.87% (inactive) |

| SMILES | activation |
| --- | --- |
| CCN(CC)CCNc1ccc(Cl)cc1[N+](=O)[O-] | 11.6% (inactive) |
| Cc1cccc(N2CCN(C(=O)CN(C)S(=O)(=O)c3ccc4c(c3)CCC(=O)N4)CC2)c1C | -2.04% (inactive) |
| O=C(Nc1ccc(Br)c2cccnc12)c1ccc(Cn2cc([N+](=O)[O-])cn2)o1 | 25.7% (inactive) |
| CCOc1cc(/C=C2/N=C(c3ccc(C(C)(C)C)cc3)OC2=O)cc(Cl)c1OS(C)(=O)=O | 15.4% (inactive) |
| COCC(C)NC(=O)c1ccc(-n2nc(C(F)(F)F)cc2-c2cccs2)cc1 (stereo unspecified) | 15.7% (inactive) |
| COC(=O)c1cc(OC)c(OC)cc1NC(=O)CSc1ccc(C)cc1 | -0.33% (inactive) |
| COc1ccc(C(=O)Nc2nc(-c3ccc(OC)cc3)c(-c3ccc([N+](=O)[O-])cc3)s2)cc1 | 1.5% (inactive) |
| CCOC(=O)C1=C(CN2CCc3ccccc32)NC(=O)NC1c1cc(C)ccc1C (stereo unspecified) | 3.45% (inactive) |
| C/C=C/C(=O)Nc1nnc(C(C)C)s1 | 11.2% (inactive) |
| Cc1cc(C(=O)OCC(=O)Nc2ccc(F)c(F)c2)c(C)o1 | -18.7% (inactive) |
| Cc1ccccc1-n1c(C)cc(/C=N/NC(=O)c2ccc(CN3CCOCC3)cc2)c1C | 20.5% (inactive) |
| CCOC(=O)NNC(=O)c1ccc(Cl)cc1 | -2.19% (inactive) |
| COc1ccc(-c2[nH]nc(-c3ccccc3)c2-c2nc3ccccc3[nH]2)cc1 | -1.89% (inactive) |
| CC(Oc1ccc(Cl)cc1Cl)C(=O)/C=C/N(C)C (stereo unspecified) | 4.7% (inactive) |
| CC(C)c1ccc(N2CCN(C(=O)c3ccccc3NC(=O)/C=C(\C(=O)O)c3ccccc3)CC2)cc1 | 24.1% (inactive) |
| Cc1cccc(C)c1-n1c(C)cc(/C=C2\C(=O)NN(c3ccccc3)C2=O)c1C | -7.75% (inactive) |
| Nc1c(-c2ccc(F)cc2)cnn1C1CCS(=O)(=O)C1 (stereo unspecified) | -1.34% (inactive) |
| CCN(CC)C(=O)CSC1c2ccccc2C(=O)N1c1ccccc1 (stereo unspecified) | 16.1% (inactive) |
| O=C1c2ccccc2C(=O)c2c1cccc2N1CCN(Cc2ccccc2)CC1 | -2.37% (inactive) |
| COc1ccc(OCC(=O)NN2Cc3ccccc3C2=N)cc1 | 12.3% (inactive) |
| CCN1CCN(Cc2nc3c(c(=O)n(C)c(=O)n3C)n2CC(=O)c2ccccc2)CC1 | 21.5% (inactive) |
| CCCCCCCC(=O)NC(Nc1ccccc1OC)C(Cl)(Cl)Cl (stereo unspecified) | -6.09% (inactive) |
| O=C(Nc1cccc(Cl)c1)Nc1nnc(-c2ccccc2)o1 | -2.48% (inactive) |
| CC1=C(C(N)=O)C(c2sccc2C)n2nnnc2N1 (stereo unspecified) | -11.1% (inactive) |
